Source: PubChem BioAssay
Most compounds without a hit are left out; they make up all but 12% or so of the library.
LASV entry inh = Lassa virus entry inhibition; Lassa virus pseudotype entry inhibition, cell reporter; Potency, µM (highest dose often 37.9 µM), usual class: inhibitors; 300,000 compounds, 1.2% hits; AID 540256; calls by dose curve; tested in HEK293 cells; also: nearly all actives have a fitted effect of over 50% in size
Shiga toxin inh = Shiga toxin inhibition; Vero cells, Shiga toxin protein synthesis inhibition reporter; 290,000 compounds, 9.2% hits; inhibition, % at 38.7 µM; in the data active = inhibition mostly above about 28%, no sharp cut-off; inactive = mostly below about 43%
CHX counter = counter-screen for Shiga toxin inhibitors: cycloheximide protein synthesis inhibition; cell reporter, cycloheximide protein synthesis inhibition counterscreen; max response, %; 300,000 compounds, 12% hits; AID 2314; in the data active = max response mostly above about 13%, no sharp cut-off; inactive = mostly below about 14%; also: read at 38.3 µM for the half of the compounds with a filed dose
Marburg entry inh = blocks Marburg virus binding to or entry into cells; AID 540276; Potency, µM (series often up to 37.8 µM), most hits filed as inhibitors; Marburg virus pseudotyped entry inhibition, cell reporter; 300,000 compounds, 1.8% hits; calls by dose curve; tested in HEK293 cells
Numbers stand for hits; n = inactive; u = inconclusive; x = not tested or not shown.

SMILES	LASV entry inh	Shiga toxin inh	CHX counter	Marburg entry inh
COc1ccc(C2=Nn3c(nnc3-c3ccccc3OC)SC2)cc1	x	n	n	x
N#C/C(=C/c1cn(-c2ccccc2)nc1-c1cccc(S(=O)(=O)N2CCCC2)c1)C(=O)NCc1ccco1	u	34.1	n	n
COc1ccc(CNc2oc(-c3ccccc3)nc2C#N)cc1	x	n	22	x
Cc1ccc(S(=O)(=O)N2CCN(C(=O)c3ccccc3)C2)cc1[N+](=O)[O-]	x	n	n	x
CCC(C)c1ccc(NC(=O)C2CC2)cc1 (configuration not stated)	n	59	25	n
CCOC(=O)CSc1nc(-c2ccncc2)ccc1C#N	u	87	37	u
O=C(O)c1cccc(N2C(=O)c3cccc(Oc4ccc(Cl)cc4)c3C2=O)c1	n	n	18.6	n
Cc1nn(Cc2ccccc2)c(Cl)c1C(=O)OC(C)C(=O)Nc1ccc(F)cc1Cl (configuration not stated)	3.2µM	n	n	13µM
Cc1ccc(C2=N/C(=C\N(C)C)C(=O)O2)cc1	n	75	40	u
O=C(Nc1nc(-c2ccc(F)c(F)c2)cs1)c1ccc(OCC2CCCO2)cc1 (configuration not stated)	n	n	n	u
CCN(CC)CCOC(c1ccccc1)c1ccc(C)cc1 (configuration not stated)	u	n	n	8.91µM
Cc1ccc(/C=C2/Sc3ccc(C(=O)NCc4ccccn4)cc3NC2=O)cc1	x	n	n	x
CN(C(=O)CSc1nc2c(c(=O)[nH]1)CCCC2)c1ccccc1	n	x	x	n
Cc1ccccc1OCCOc1cccc(/C=N/NC(=O)Cc2nnc(N)s2)c1	u	136.9	38.3	u
COc1cccc(CNC(=O)C(=O)NCC(c2ccc3c(c2)OCO3)N2CCOCC2)c1 (configuration not stated)	n	x	x	x
Cc1ccc(CN(C(=O)COc2cccc(Cl)c2)c2ccccn2)o1	n	x	x	u
CCc1ccc(C(=O)Nc2cc(C)on2)o1	n	89	n	u
CCC(=O)Nc1ccc(NC(=S)NC(=O)c2oc3ccccc3c2C)cc1	u	n	n	n
CCOc1ccc(C(=O)Nc2ccccc2OCc2cc(=O)n3ccccc3n2)cc1	n	x	x	x
CCOc1ccc2[nH]c3c(NCCN(CC)CC)ncnc3c2c1	n	n	n	u
NC(=O)Cc1c[nH]c2cccc(O)c12	n	n	n	n
CCOC(=O)c1csc(NC(=O)CCSc2ccccc2)n1	n	n	n	u
Cc1ccccc1Cn1ccc(NC(=O)c2nn(C)cc2[N+](=O)[O-])n1	n	n	n	n
Cc1ccc(NC(=S)NNC(=O)c2ccco2)cc1	u	66	31	n
Clc1ccc(N2CCN(c3cnc4ccccc4n3)CC2)cc1	n	48.9	18.6	n
SMILES	LASV entry inh	Shiga toxin inh	CHX counter	Marburg entry inh
O=C(CSc1nc2ccccc2s1)Nc1ccc(N2CCOCC2)c(Cl)c1	n	n	n	n
COc1ccccc1-n1c(O)c(/C=N/N2CCCCC2)c(=O)n(-c2ccccc2OC)c1=S	n	33	n	n
COc1ccc(CC(=O)Nc2nc3c(s2)CCCC3)cc1	3.98µM	x	x	2.51µM
COc1cccc(OCC(=O)O/N=C(\N)c2ccc(OC)c(OC)c2)c1	n	n	n	n
CC(C)CNc1nc(Oc2ccc(=O)[nH]n2)nc(N2CCOCC2)n1	u	n	n	u
Nc1c(C(=O)NCCc2ccccc2)nnn1Cc1ccccc1	u	43	30	u
Cc1ccc(C)c(NC(=O)c2nc(-c3ccccc3)n(-c3ccccc3)n2)c1	n	n	n	n
O=c1ncn(-c2cccc(F)c2)c2ncccc12	n	n	14	n
Cc1cccc(C)c1NC(=O)COC(=O)c1ccc2c(c1)OCO2	x	n	n	x
Cc1ccc(OCC(=O)N2CCc3ccccc3C2)c(Br)c1	x	60	42	x
Cc1sc2ncnc(Sc3nnnn3-c3ccc(Cl)cc3)c2c1C	21µM	n	n	u
COc1cccc(C(=O)Oc2ccccc2/C=C\C(=O)c2cc3ccccc3o2)c1	x	62.7	85.6	x
COc1ccc(-c2nc(SCc3ccccc3)n(C(=O)c3ccco3)n2)cc1	u	n	26.1	n
O=C(COc1ccccc1)Nc1ccncc1Cl	x	92	52	x
CC1CCN(C(=O)c2cc3c(=O)n(C)c4cc(Cl)ccc4c3s2)CC1	n	x	x	u
O=C(NC(c1ccc(Cl)cc1)c1c(O)ccc2ccccc12)c1ccccc1 (configuration not stated)	u	n	33.2	u
COc1ccccc1OCC(=O)Nc1ccncc1	x	n	n	x
O=C(NCc1ccccc1)c1cccc(Br)n1	n	n	n	n
O=c1oc2ccccc2cc1-c1nc2c(s1)CCCC2	2.9µM	56	31	u
c1ccc(Nc2nnc(-c3cccnc3)s2)cc1	u	69.0	42.1	u
COc1ccccc1C(=O)Nc1cc2cc(Br)ccc2oc1=O	n	n	n	n
COc1cc(OC)cc(C(=O)NCC(=O)Nc2ccc(-c3ccccc3)cc2)c1	n	63	20	u
O=S(=O)(N/N=C/c1ccc2c(c1)OCCO2)c1ccccc1	n	n	20	n
CC(=O)Nc1ccc2c(c1)OCCOCCOc1cc(NC(C)=O)ccc1OCCO2	n	n	n	n
Oc1ccccc1-c1cc(-c2ccc(F)cc2)n[nH]1	u	x	30	n
SMILES	LASV entry inh	Shiga toxin inh	CHX counter	Marburg entry inh
CNC(=O)c1nn(C)c(=O)[nH]c1=O	n	x	x	u
CCc1ccc(NC(=O)CSc2ccc(-c3cccnc3)nn2)cc1	x	n	n	x
Cc1c([N+](=O)[O-])cc(C(=O)Nc2ccc(NC(=O)c3ccco3)cc2)cc1[N+](=O)[O-]	n	n	n	n
COc1cc(-c2ccno2)ccc1S(=O)(=O)N1CCN(c2cccc(Cl)c2)CC1	n	x	x	x
CSc1nnc(-c2ccccc2Cl)o1	n	87.7	29.5	n
CCCn1c(SCC(=O)c2ccc3c(c2)OCCO3)n[nH]c1=O	n	62.3	30.3	n
O=C(NCCC1=CCCCC1)C(=O)NCC(c1ccco1)N1CCN(c2ccc(F)cc2)CC1 (configuration not stated)	n	n	n	n
CCN1CCN(C(=O)CS(=O)(=O)Cc2nc(-c3cccc(OC)c3)oc2C)CC1	x	n	n	x
Cc1cc(N(CCCl)CCCl)ccc1C=Cc1ccncn1	u	x	x	3.98µM
C(=N\Nc1ccccn1)/c1ccc2c(c1)OCCO2	u	32.6	35.2	u
O=C(CCN1CCC(c2cccs2)=N1)c1cccs1	x	69	42	x
CCCCc1nc2ccn(CC(=O)N(C)C)c(=O)c2n1Cc1ccc(-c2ccccc2-c2nn[nH]n2)cc1	x	n	n	x
COc1ccc(Cl)c2sc(NC(=O)C3=COCCO3)nc12	n	x	x	n
COc1cc[n+]([O-])cc1[N+](=O)[O-]	n	x	x	n
O=c1c2ccc([N+](=O)[O-])cc2ncn1CCOc1ccccc1	n	54.1	20.1	n
COc1cccc(NC(=O)CSC(N)=O)c1	n	36	n	n
CCC(C(=O)NCCCN(CC)CC)n1ncn2c(cc3occc32)c1=O (configuration not stated)	x	x	x	n
